# Laboratory results reported in PubChem BioAssay (NCATS).
# Records with an inconclusive call do not appear. A number with no mark means an inactive call. Activity calls are given as the source filed them. The call rests on the fitted dose curve; in most records, active means well fitted inhibition curve with a large enough effect; inconclusive means small, poorly fitted or top-dose-only effect, or effect the other way; inactive means flat fitted curve, though single readings scatter.
# Biological target: ATP-dependent 6-phosphofructokinase (Trypanosoma brucei brucei) (UniProt O15648)
# Sequence (O15648 whole entry, looked up): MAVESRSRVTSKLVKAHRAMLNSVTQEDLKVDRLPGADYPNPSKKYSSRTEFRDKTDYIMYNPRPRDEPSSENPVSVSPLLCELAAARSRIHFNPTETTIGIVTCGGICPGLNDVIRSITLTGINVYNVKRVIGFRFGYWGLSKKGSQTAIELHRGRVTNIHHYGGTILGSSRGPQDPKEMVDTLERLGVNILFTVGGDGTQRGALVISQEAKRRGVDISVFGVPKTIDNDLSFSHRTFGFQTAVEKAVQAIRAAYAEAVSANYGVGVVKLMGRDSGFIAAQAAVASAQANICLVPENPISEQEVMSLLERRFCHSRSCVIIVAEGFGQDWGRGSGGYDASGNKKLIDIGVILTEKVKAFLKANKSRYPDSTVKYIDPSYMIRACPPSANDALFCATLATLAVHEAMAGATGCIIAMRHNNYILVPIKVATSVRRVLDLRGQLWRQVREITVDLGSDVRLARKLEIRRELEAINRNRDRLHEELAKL
# Experiment: qHTS Assay to Find Inhibitors of T. brucei phosphofructokinase: hit validation (AID 492961)
# Settings: T. brucei PFK, ADP-Glo luminescence; series mostly up to 51.4 µM; activity change, negative = inhibition: at the top concentration
# Procedure, shortened: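 Luminescence from ADP-Glo reports ADP generated as T. brucei PFK (1.25 nM) phosphorylates 0.5 mM fructose-6-phosphate using 0.1 mM ATP. Reactions ran 45 min at room temperature, pH 8.0.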
# On the % scale 0 is the no-effect control and ±100 the full control effect.
SMILES,"activity change, negative = inhibition",Potency
CN1C[C@@H](NS(=O)(=O)N(C)C)C[C@@H]2c3cccc4c3c(cn4C)C[C@H]21,6.52%,–
C=CCOC(Cn1ccnc1)c1ccc(Cl)cc1Cl (stereo not drawn),-6.55%,–
COCC(=O)N(c1c(C)cccc1C)C(C)C(=O)OC (stereo not drawn),-2.15%,–
NC(=O)OCCCc1ccccc1,5.55%,–
C[C@]12Cc3nonc3C[C@@H]1CC[C@@H]1[C@@H]2CC[C@@]2(C)[C@H]1CC[C@]2(C)O,-1.22%,–
CC(C)[N+](C)(CCC(C(N)=O)(c1ccccc1)c1ccccc1)C(C)C,1.91% [at 24.3 µM],–
C[C@H]1C(=O)O[C@@H]2CCN3CC=C(COC(=O)[C@](C)(O)[C@]1(C)O)[C@H]23,-3.05%,–
CCC1(CC)C(=O)NC(=O)NC1=O,1.2%,–
CCC(=O)O[C@H]1CC[C@H]2[C@@H]3CCC4=CC(=O)CC[C@]4(C)[C@H]3CC[C@]12C,-4.04% [at 24.3 µM],–
C[N+]1(CCC(C(N)=O)(c2ccccc2)c2ccccc2)CCCCC1,4.39%,–
CC[n+]1c(-c2ccccc2)c2cc(N)ccc2c2ccc(N)cc21,–,inactive
CC[C@]1(O)CC[C@H]2[C@@H]3CCC4=CCCC[C@@H]4[C@H]3CC[C@@]21C,-5.25%,–
C[C@]12CC[C@H]3[C@@H](CC=C4C[C@@H](O)CC[C@@]43C)[C@@H]1CC[C@@H]2O,8.59%,–
CN1C(=O)CN=C(c2ccccc2)c2cc([N+](=O)[O-])ccc21,0%,–
Nc1ccc(N)cc1,3.07%,–
CC(Cc1ccccc1)NCc1ccccc1Cl (stereo not drawn),-4.69%,–
CNC(=O)Oc1cccc2ccccc12,-0.794%,–
COP(=S)(OC)Oc1ccc(Sc2ccc(OP(=S)(OC)OC)cc2)cc1,-6.48%,–
